# Screens deposited in PubChem by National Center for Advancing Translational Sciences (NCATS).
# IL1B secr inh: blocks inflammasome-driven IL-1 beta release | THP-1 LPS/ATP IL-1B secretion, AlphaLISA, 16 h; hits give low values | activity change, % at 57.5 µM | 4.7% of 360,000 active | AID 743279; in the data active = activity change below about -50%; inconclusive = mostly about -30% to -49%
#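 THP-1 cells pretreated 1 hr with compounds (up to 57.5 uM final), then stimulated with LPS (250 ng/mL final) plus ATP (1.25 mM final); secreted IL-1B measured by AlphaLISA after 16 hr, decreased signal indicating inhibition.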
# TDP1 cell CPT: DT40-hTDP1 cell growth loss with CPT. chicken DT40 Tdp1-/-;hTDP1 cells + 20 nM CPT, ATP luminescence, 48 h. Potency, µM (titrated, usually from 46.2 µM), actives largely listed as inhibitors. 12% of 420,000 active; note: nearly all actives have a fitted effect of over 55% in size
#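 Chicken DT40 Tdp1-/- cells stably complemented with human TDP1 were seeded at 400 cells/well in medium containing 20 nM camptothecin, exposed to pin-transferred compounds, and grown at 37 °C for at least 48 hr. Viability was read as ATP luminescence.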
# HT1080-NT tox: kills 2HG-producing HT-1080-NT fibrosarcoma cells. HT-1080-NT fibrosarcoma viability, CellTiter-Glo ATP luminescence, 48 h. Potency, µM (titrated, usually from 46.1 µM), hits mostly cytotoxic. 1.6% of 360,000 active. AID 686970;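 note: NT is the 2HG producing partner of a matched IDH1 knockdown line; nearly all actives have a fitted effect of over 55% in size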
#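 750 cells/well, RPMI + 5% FBS; 2 h settle, compound pin-transfer, 48 h at 37 degrees C. CellTiter-Glo 10 min RT, luminescence. Normalized to DMSO and media-only wells.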
# HT1080 IDH1KD tx: kills HT-1080 cells with IDH1 knockdown; HT-1080 IDH1 knockdown viability, ATP luminescence, 48 h; Potency, µM (doses to about 46.1 µM), hits mostly cytotoxic; 2% of 360,000 active; AID 686971
#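 Cytotoxicity counter-line: IDH1KD HT-1080, 48 h, CellTiter-Glo. Curves classed by r2, magnitude and activity.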
# DT40 TDP1 no CPT: qHTS for Inhibitors of human tyrosyl-DNA phosphodiesterase 1 (TDP1): qHTS in cells in absence of CPT; DT40 Tdp1-/- hTDP1 cells, no CPT, ATP luminescence, 48 h; Potency, µM (titrated, usually from 46.2 µM), actives largely listed as inhibitors; 15% of 420,000 active; AID 686978, 2013; note: nearly all actives have a fitted effect of over 55% in size
#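 Camptothecin absent (DMSO only). Human TDP1-complemented DT40 knockout cells, 400 cells/well, 37 °C for minimum 48 hr; ATP measured via CellTiter-Glo, 30 min dark incubation, luminescence.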
# ELG1 DNA repair: blocks ELG1-dependent DNA repair in HEK293T cells. HEK293T ELG1-luciferase reporter, luminescence, 16 h; DNA damage induced by 5-fluorouridine. 2.3% of 330,000 active. Potency, µM (top dose mostly 46.1 µM), hits mostly inhibitors; note: nearly all actives have a fitted effect of over 55% in size
#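 DMSO vehicle served as the neutral condition. Each well held 2,000 cells given 5-fluorouridine plus compound; after 16 hr at 37 °C/5% CO2, ONE-Glo was added and luciferase measured 30 min later.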
# Numbers stand for hits; - = inactive; ? = inconclusive; . = no result given; ! = a repeat was not active. Sampled rows, rich in hits. Any-hit rate of the full collection: about 19%. Unless noted, calls come from the whole dose curve; as a rule, active = well fitted curve in the direction sought with a large enough effect; inconclusive = small, poorly fitted or top-dose-only effect, or another doubt; inactive = no such curve, though single readings can be large; an effect the other way counts as inactive or inconclusive.
SMILES,IL1B secr inh,TDP1 cell CPT,HT1080-NT tox,HT1080 IDH1KD tx,DT40 TDP1 no CPT,ELG1 DNA repair
O=C(NCCOCCn1c(=O)oc2ccccc21)Nc1cccc(Cl)c1,.,7.3µM,.,.,8.2µM,.
CN(C)c1ccc(/C=C/C(=O)c2cccnc2)cc1,?,-,-,-,-,-
CC(C)(C)c1ccc(/C=C/C(=O)Nc2cccnc2)cc1,-51.6,?,?,?,?,?
Cc1ccc(SCc2cn3c(C)csc3n2)cc1,-,-,35µM,?,-,?
COc1ccc2[nH]c(CN3CCN(CC(C)C)C(CCO)C3)c(C)c2c1 (centres undefined),-96,-,-,-,23µM,-
S=c1[nH]nc(-c2cc(-c3ccccc3)n[nH]2)n1/N=C/C(Br)=C/c1ccccc1,-99.2,2.91µM,7.31µM,5.8µM,2.59µM,?
CCCOc1ncnc2c1[nH]c1ccccc12,-,23µM,-,?,21µM,?
CCc1cc2c(=O)c(-c3nc4ccccc4n3C)c(C)oc2c(CN2CCCCC2)c1O,-,25.9µM,-,-,?,?
CCN(CC)C(=O)c1ccc2nc([C@H]3C[C@H](O)[C@@H](CO)O3)[nH]c2c1,-,-,-,-,-,.
COC(=O)c1cc(-c2c(-c3ccc4c(c3)OCO4)noc2-c2ccsc2)cc([N+](=O)[O-])c1,-,?,-,-,-,-
CCn1cc(C(=O)NCCCN2CCCC(C)C2)c(=O)c2cc(S(=O)(=O)N3CCc4ccccc4C3)ccc21 (centres undefined),-104,23µM,?,21µM,?,-
CCc1cccc(CC)c1-n1c(SCC(=O)N2CCc3ccccc3C2)nnc1-c1cccnc1,-58,18µM,?,?,23µM,?
CC1Cc2cc(/C(O)=C3/C(=O)C(=O)N(CCN4CCOCC4)C3c3ccc(N(C)C)cc3)ccc2O1 (centres undefined),-,-,-,-,-,-
CC(C)(C)c1ccc(NC(=O)CCNC(=O)c2ccco2)cc1,-,-,-,-,-,-
CCN(CCCNC(=O)c1cc2c(=O)n(CC)c3ccccc3c2s1)c1ccccc1,.,?,.,.,18µM,.
Cc1cc(C)cc(NC(=O)Nc2ccccc2N2CCCCC2)c1,-74,?,-,-,16µM,?
O=C(C[C@@H]1C/C=C\CCCC(=O)OC[C@@H]2CCCN2C1=O)N[C@@H](CO)Cc1ccccc1,-,-,-,-,-,-
CCOC(=O)CCCCC(=O)c1[nH]c(=O)[nH]c1CSc1nc(-c2ccccc2)c(C#N)c(=O)[nH]1,-66,-,-,-,-,-
COc1ccc(CCN2C(=O)N(c3ccc(C)cc3)C(=O)C2CC(=O)Nc2ccc(F)cc2)cc1 (centres undefined),.,?,.,.,21µM,.
COc1ccc(C(=O)OCC(=O)NCc2ccc3c(c2)OCO3)cc1S(=O)(=O)N1CCOCC1,-,-,-,-,-,-
Cc1cc(C)cc(NC(=S)Nc2ccc(Cl)c(Cl)c2)c1,-,?,?,?,20.6µM,?
O=C(CC1N=C2c3ccccc3N=C(SCc3ccccc3Cl)N2C1=O)NC1CCCCC1 (centres undefined),.,9.2µM,.,.,11.6µM,.
N#Cc1ccc(CSc2nc3c(c(=O)[nH]2)CCC3)cc1,.,-,.,.,-,.
CCOC(=O)N1CCN(C(=O)CN(Cc2ccc(Cl)cc2)S(=O)(=O)c2ccc(C)cc2)CC1,-,16µM,-,-,?,?
COC(=O)c1ccc(NC(=O)CC2C(=O)N(c3ccc(F)cc3)C(=O)N2Cc2ccc(OC)cc2)cc1 (centres undefined),.,?,.,.,18µM,.
Cc1n[nH]c(C)c1C(=O)CC1(O)C(=O)N(Cc2ccccc2)c2ccc(Br)cc21 (centres undefined),-,?,-,-,?,-
C=CCn1c(SCC(=O)Nc2ccc(F)cc2)nnc1-c1cnccn1,-,-,-,-,-,-
O=C1CN2CCC1C/C2=C\c1ccnc2c(Cl)cccc12 (centres undefined),-,?,-,-,?,10µM
CCOC(=O)C1=C(C)N(C)C(=O)NC1c1c(O)ccc2ccccc12 (centres undefined),-,?,-,-,?,-
